Assay outcomes (PubChem BioAssay)
Hits are enriched below; roughly 11% of the tested compounds scored in any of these assays.
HPGD inh – qHTS Assay for Inhibitors of HPGD (15-Hydroxyprostaglandin Dehydrogenase); purified HPGD, NADH fluorescence kinetic, PGE2 substrate; Potency, µM, without a hit: at the highest dose activity change, negative = inhibition, actives largely listed as inhibitors; actives 4.3% (n = 150,000); AID 894, 2007; note: potency is the fitted concentration of half-maximal effect; % is set by controls: 0 for no effect and ±100 for the full control effect
Target sequence (P15428 whole entry, looked up): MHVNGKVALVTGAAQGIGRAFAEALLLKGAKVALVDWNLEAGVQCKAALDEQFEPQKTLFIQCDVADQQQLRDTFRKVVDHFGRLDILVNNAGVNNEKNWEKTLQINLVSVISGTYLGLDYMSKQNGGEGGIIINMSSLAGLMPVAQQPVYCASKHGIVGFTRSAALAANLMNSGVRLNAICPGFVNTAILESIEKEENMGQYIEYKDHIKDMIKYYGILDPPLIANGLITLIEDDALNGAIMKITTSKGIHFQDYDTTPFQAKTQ
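20 nM HPGD preincubated 15 min at room temperature with compound in 50 mM Tris-HCl pH 8, 0.01% Tween 20. Started with 1 mM NAD+ and 30 uM prostaglandin E2; NADH fluorescence (360/450 nm) read 5 times over 30-s intervals, last minus first.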
PNC assembly inh – High Content Assay for Compounds that inhibit the Assembly of the Perinucleolar Compartment. AID 2417, 2010. PC3M PTB-GFP, PNC prevalence imaging, 16 h; hits give low values. actives 3.1% (n = 140,000). activity change (PNC), negative = inhibition, % at 10 µM;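 active = readout at or below -70, meaning at least 70% loss of cells showing the perinucleolar compartment, a nuclear body marking cancer cells; inconclusive = readout between -30 and a set limit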;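 note: plate controls were DMSO wells for no effect and camptothecin positive control wells for full effect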
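Read-out is percentage of cells bearing a perinucleolar compartment, from automated 20x imaging of fixed, Hoechst-stained PC3M PTB-GFP cells. Cells were seeded 4 h, then exposed 16 h to compound (23 nl of library stock) in duplicate plates.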
HttQ103 aggreg – qHTS Multiplex Assay to Identify Dual Action Probes in a Cell Model of Huntington: Aggregate Formation (GFP). PC12 HttQ103-GFP aggregates, Acumen cytometry, 40 h. Potency, µM (titrated, usually from 46.1 µM), without a hit: top-dose activity change, negative = inhibition, usual class: inhibitors. actives 1.1% (n = 220,000); active = well fitted curve in the direction sought with a large enough effect; inconclusive = small, poorly fitted or top-dose-only effect, or another doubt; inactive = no such curve, though single readings can be large; an effect the other way counts as inactive or inconclusive; note: potency is the fitted concentration of half-maximal effect; % is set by controls: 0 for no effect and ±100 for the full control effect; nearly all actives have a fitted effect of over 60% in size
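Read-out: GFP aggregate count by laser scanning cytometer (488 nm excitation, 500-530 nm emission, 1–25 µm objects >6 SD above background). Cells: PC12, inducible HTTex1-Q103-GFP, 100 nM tebufenozide; compounds titrated.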
HTT ATP protect – qHTS Multiplex Assay to Identify Dual Action Probes in a Cell Model of Huntington: Cytoprotection (ATP). Potency, µM (series often up to 56.4 µM), for the others: cytoprotection (ATP increase), usual class: activators. actives 0.14% (n = 230,000). PC12 HTT-Q103 induced, cytoprotection, ATP luminescence, 40 h. AID 1471, 2008; active = well fitted curve in the direction sought with a large enough effect; inconclusive = small, poorly fitted or top-dose-only effect, or another doubt; inactive = no such curve, though single readings can be large; an effect the other way counts as inactive or inconclusive; note: potency is the fitted concentration of half-maximal effect; % of control where 0% means no effect; nearly all actives have a fitted effect of over 45% in size
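Huntington model: PC12 line, ecdysone-inducible HTTQ103 exon1–GFP, tebufenozide 100 nM. Test articles in a dose series. Endpoint luminescence from cellular ATP.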
ALDH1A1 block – qHTS Assay for Inhibitors of Aldehyde Dehydrogenase 1 (ALDH1A1); Purified ALDH1A1, NADH fluorescence, propionaldehyde substrate; Potency, µM (doses to about 75.3 µM), for inactives: at the highest dose activity, negative = inhibition, usual class: inhibitors; actives 7.3% (n = 220,000); AID 1030, 2008;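 note: potency is the fitted concentration of half-maximal effect; plate controls were no enzyme wells and a reference inhibitor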
Target sequence (P00352 whole entry, looked up): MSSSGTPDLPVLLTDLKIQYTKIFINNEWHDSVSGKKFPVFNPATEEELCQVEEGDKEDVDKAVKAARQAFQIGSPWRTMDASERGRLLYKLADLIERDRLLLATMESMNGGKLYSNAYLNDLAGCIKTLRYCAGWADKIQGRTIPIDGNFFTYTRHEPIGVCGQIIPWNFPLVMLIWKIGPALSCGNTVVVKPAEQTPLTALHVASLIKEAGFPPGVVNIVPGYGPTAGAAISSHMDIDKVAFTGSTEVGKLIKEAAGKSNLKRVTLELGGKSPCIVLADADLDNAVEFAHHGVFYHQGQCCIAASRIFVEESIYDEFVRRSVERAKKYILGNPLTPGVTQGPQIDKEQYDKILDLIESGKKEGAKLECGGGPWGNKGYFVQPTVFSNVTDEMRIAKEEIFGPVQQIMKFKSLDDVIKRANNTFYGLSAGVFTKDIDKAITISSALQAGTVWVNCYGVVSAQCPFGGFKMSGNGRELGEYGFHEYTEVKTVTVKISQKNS
RGS12 GoLoco inh – qHTS Assay for Inhibitors of RGS12 GoLoco Motif Activity (Red Fluorophore) | Guanine nucleotide-binding protein G(i) subunit alpha-1 (Homo sapiens), P63096 | Gai1:RGS12 GoLoco peptide FP, rhodamine, 10 min | Potency, µM (titrated, usually from 61.6 µM), for inactives: top-dose activity, negative = inhibition, most hits filed as inhibitors | actives 0.44% (n = 230,000) | AID 880, 2007; active = well fitted inhibition curve with a large enough effect, not every such curve was filed as active; inactive = no such curve, though single readings can be large or run the other way; note: potency is the fitted concentration of half-maximal effect; % is set by controls: 0 for no effect and ±100 for the full control effect; nearly all actives have a fitted effect of over 30% in size
* hit, by the source's call; ? = inconclusive; · = no result shown; [ ] = remark or other dose. Unless noted, calls come from the whole dose curve; as a rule, active = well fitted inhibition curve with a large enough effect (not every such curve was filed as active); inconclusive = small, poorly fitted or top-dose-only effect, or another doubt; inactive = no such curve, though single readings can be large or run the other way.

SMILES	HPGD inh	PNC assembly inh	HttQ103 aggreg	HTT ATP protect	ALDH1A1 block	RGS12 GoLoco inh
O=C(O)c1cccc(N2C(=O)c3cccnc3C2=O)c1	-2%	-100*	-6%	4%[10 µM]	0%	-18%
Cn1nc(C(F)(F)F)c(/C=N/OC(=O)c2ccccc2Cl)c1SCc1ccccc1Cl	-4%	-28	10µM*	-48%[10 µM]	0%	0%
CC/C=C\C/C=C\C/C=C\C/C=C\C/C=C\CCCC(=O)O	-7%	·	1%	6%	-8%	-8%
O=C1c2ccccc2[C@@H]([C@@H]2c3ccccc3C(=O)c3cc(Br)ccc32)c2ccc(Br)cc21	-8%	·	·	1%[10 µM]	-11%[13.5 µM]	0%[14.2 µM]
Cc1ccc(-n2[nH]c(C)c(C=Nc3ccc(S(=O)(=O)Nc4nccs4)cc3)c2=O)cc1	?	15	5%	-9%[10 µM]	-16%	4%
O=C(CN1CC[n+]2c(-c3cccs3)csc21)c1ccc(-c2ccccc2)cc1	·	·	0%	-35%	8%	38%
C[C@@H](C(=O)Nc1ccc2ccccc2c1)[C@H]1C[C@]1(C)[C@H](NC(=O)c1cccnc1)c1ccccc1	-5%	48	?	-88%	11µM*	5%
Cc1ccc(C(=O)Nc2nnc(NC(=S)Nc3ccccc3)s2)cc1	·	·	-9%[9.22 µM]	-30%[10 µM]	22µM*	7%
C=CCn1c(CC#N)nnc1N1CCOCC1	-4%	-103*	-10%	-1%	8.9µM*	-19%
COC(=O)c1cc(C(=O)c2ccccc2)n2c(=O)/c(=C\N(C)C)sc12	·	·	13%[9.22 µM]	10%[10 µM]	3.2µM*	13%
CCCCNc1nc(C)nc2c1nc(-c1ccccc1)n2CCCN1CCCCC1C (centres undefined)	?	·	·	-52%	?	1%
C=CCOc1c(Cl)cc(CNc2ccc(C)c(Cl)c2)cc1OC	-13%	-92*	-17%	-73%[10 µM]	-6%	7%
COn1c(SC2CCCCC2)nc2ccccc2c1=O	32µM*	?	-23%	-16%	32µM*	1%
O=C(Cn1ncc(N2CCOCC2)c(Cl)c1=O)c1ccc(Cl)cc1	·	·	15%	23%	-7%	7%
Cc1cccc(-c2nnc(SCC3CNC(=O)O3)n2-c2ccc(Cl)cc2)c1 (centres undefined)	-18%	?	5%	22%[10 µM]	1.4µM*	4%
Cc1cc(NS(=O)(=O)c2ccc(NC(=S)NC(=O)c3ccc(Cl)cc3Cl)cc2)no1	25µM*	0	3%	-17%	0%	1%
COc1ccc(N=C2SC(C(=O)N3CCN(c4ccc([N+](=O)[O-])cc4)CC3)CC(=O)N2C)cc1 (centres undefined)	·	·	5%	-56%	10µM*	7%
C[N+](C)([O-])CCC=C1c2ccccc2CCc2ccccc21	-1%	·	·	-12%[10 µM]	7%[13.5 µM]	9%[14.2 µM]
Cc1ccc(O)c(-c2cc(-c3ccccc3F)[nH]n2)c1	4.5µM*	31	3%	-51%	-3%	-6%
O=C(c1cc2c(s1)CCCC2)n1cccn1	16µM*	59	?	0%[1.9 µM]	?	4%
Cc1ccc(C)n1-c1ccc(C(=O)Nc2ccccc2)cc1	16µM*	-14	?	-1%[10 µM]	28µM*	41%
COc1ccc(NC(=O)Nc2sc(=S)n(C)c2C)cc1	·	·	·	·	16µM*	15%
Cc1cc(CC(C)C)n(-c2nc3ccccc3c(=O)n2OCc2ccccc2)n1	-11%	-24	-24%	-13%	5%	11%
O=C(/C=N/O)NCc1cccnc1	·	?	9%	-15%[10 µM]	3%	·
COc1ccccc1NS(=O)(=O)c1cccc(N2CC(O)=C(c3ccccc3)C2=N)c1	-5%	-22	2%	-22%[10 µM]	-2%	6%
SMILES	HPGD inh	PNC assembly inh	HttQ103 aggreg	HTT ATP protect	ALDH1A1 block	RGS12 GoLoco inh
CCCc1ccc(OCc2ccc(C(=O)N3CCN(c4ccccn4)CC3)o2)c(OC)c1	?	-29	18µM*	-16%[0.074 µM]	-12%	3%
Cc1ccc(C)c(/C(=N\N=C(N)N)C2CC2)c1	-5%	·	·	-11%[10 µM]	5%[13.5 µM]	6%[14.2 µM]
Cc1ccc(C(=O)OCC(=O)NC(=O)c2cccn2C)cc1	-10%	-81*	14%	-39%	-8%	10%
COCCN(CC(=O)NCc1ccc2c(c1)OCO2)C(=O)CCC(=O)Nc1nccs1	-10%	-100*	2%	-5%[10 µM]	6%	-8%
CCc1nnc(NS(=O)(=O)c2ccc(N/C=C\C(=O)c3ccc(F)cc3)cc2)s1	·	·	·	·	?	12%
O=C(c1cccc(F)c1)N1CCN(C(=O)c2cc3ncc(Br)cn3n2)CC1	-12%	22	9%	14%	?	6%
CCOC(=O)c1c(C)cc(OC)cc1O	?	·	·	-5%	-13%	3%
CCCC1C(C#N)=C(N)Oc2n[nH]c(C(C)(C)C)c21 (centres undefined)	3%	-114*	-8%	-1%[1.9 µM]	?	-3%
CC(=O)Nc1ccc2nc(C)n(Cc3ccc(Cl)cc3)c(=O)c2c1	-22%	-90*	10%	8%[10 µM]	2%	14%
CCCCNc1c(C(=O)OCC)c(C)nc2c1cnn2CC	-12%	·	-18%	?	2%	-9%
O=C(O)c1cc(-c2ccc(Cl)cc2)n(-c2ccc(Cl)cc2)n1	·	·	4%	-4%[10 µM]	5%	11%
O=C(Nc1cccc2ccccc12)c1nn(C23CC4CC(CC(C4)C2)C3)cc1[N+](=O)[O-]	-15%	10	8%	-44%	?	11%
O=C(CCCc1ccccc1)NCCC1=CCCCC1	·	·	-6%[9.22 µM]	-38%	?	3%
CN(Cc1ccco1)c1ncnc2ccc(-c3cccc(NS(C)(=O)=O)c3)cc12	·	·	·	-170%	9%	3%
CCCn1c(SCC(=O)NNC(=O)c2ccccc2)nnc1-c1cccnc1	·	·	0%[9.22 µM]	-15%[10 µM]	·	5%
COc1ccc(-c2nnc3n2-c2ccccc2SC3)cc1OC	35µM*	?	18%	10%	16µM*	-5%
COCCNS(=O)(=O)c1cc(C)c(C)cc1C	-1%	45	4%	2%[10 µM]	-7%	-1%
CN1CCN(C(=O)c2ccc3c(c2)NC(=O)C(C)(C)O3)CC1	8.9µM*	13	-3%	-7%[10 µM]	-4%	5%
